Screening data (PubChem BioAssay)
DAGLB inh – blocks human DAGLB lipase activity | actives 0.059% (n = 340,000) | AID 504411 | Q8NCG7 | HEK293T DAGLB membrane lysate, EnzChek fluorogenic substrate | inhibition, % at 5.17 µM; in the data active = inhibition above about 34%;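 also: 0% = enzyme with vehicle and 100% = wells lacking enzyme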
PLC-beta3 inh – PLC-beta3 (human) inhibition, primary screen. actives 0.18% (n = 370,000). AID 720704. inhibition, % at 12.2 µM. Purified PLC-beta3, fluorogenic substrate, fluorescence. Q01970; in the data active = inhibition above about 11%;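 also: 0% = median of compound wells on plate and 100% = full blocker control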
PLCg1 inh – inhibitors of human phospholipase C gamma1; purified PLC-gamma1, fluorogenic substrate, fluorescence; P19174; actives 0.84% (n = 370,000); inhibition, % at 12.2 µM
HGIII-sPLA2 inh – Blocks human group III sPLA2 activity; QFRET BODIPY PC-A2 liposome hydrolysis, fluorescence; inhibition, % at 12.2 µM; actives 0.56% (n = 370,000); AID 743126;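 active = inhibition above mean plus 3 SD of compounds lying within the high and low control bounds, cut at about 19% in these data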;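 also: 0% = median of test compound wells and 100% = no enzyme DMSO wells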
PLCg1 ctr – counter-screen for PLC-beta3 inhibitors: inhibitors of human PLC-gamma1. shares compounds with PLCg1 inh. purified PLC-gamma1, fluorogenic substrate, fluorescence. inhibition, % at 12.3 µM. actives 3.1% (n = 3,300). AID 743258
PLCb3 confirm – confirmation of human PLC-beta3 inhibitors; shares compounds with PLCg1 inh; purified PLC-beta3, fluorogenic substrate fluorescence; inhibition, % at 12.3 µM; actives 1% (n = 3,300); AID 743261; in the data active = inhibition above about 11%
The depositor's hits bear a star. The list is not random: actives were taken first. Their share in the collection is about 1.5%. Rule as the data show it, unless noted: active = inhibition above about 9.5%; inactive = the rest.

`CCS(=O)(=O)N1CCC(C(=O)NCCCN2CCC(Cc3ccccc3)CC2)CC1` gave DAGLB inh -1, PLC-beta3 inh 1, PLCg1 inh 11*, HGIII-sPLA2 inh 1, PLCg1 ctr -2 and PLCb3 confirm -2.
Screening O=C(NCC(c1ccccc1)c1ccccc1)[C@H](Cc1c[nH]c2ccccc12)NC1(C(=O)NC2CCCCC2)CCC1 returned PLC-beta3 inh 7, PLCg1 inh 10*, HGIII-sPLA2 inh -70, PLCg1 ctr -3 and PLCb3 confirm -1.
For CC(C)(C)n1nnnc1C(c1ccccc1)N1CCN(C(=O)C2CCCO2)CC1 (stereo not drawn) the results were PLC-beta3 inh 4, PLCg1 inh 9.9*, HGIII-sPLA2 inh 10, PLCg1 ctr -6 and PLCb3 confirm 2.
For CNC(=O)CN1C(=O)CSc2ncccc21 the results were DAGLB inh 0, PLC-beta3 inh 14*, PLCg1 inh 4, HGIII-sPLA2 inh 10, PLCg1 ctr 2 and PLCb3 confirm 2.
For O=S1(=O)C=CCN1Cc1cn(Cc2ccc(C(F)(F)F)cc2)nn1 the results were PLC-beta3 inh 1, PLCg1 inh -3 and HGIII-sPLA2 inh 6.
For Cc1ccc(-n2c(SCC(=O)Nc3ccc4c(c3)OCCO4)nnc2-c2cccnc2)cc1 the results were PLC-beta3 inh 0, PLCg1 inh -2 and HGIII-sPLA2 inh -5.
Screening CCOC(=O)CC[C@@]1(C(=O)OCC)C[C@@H](CC(=O)NCc2ccc(C)o2)C(=O)N2CCCC=C21 returned PLC-beta3 inh 0, PLCg1 inh 0 and HGIII-sPLA2 inh -5.
CCOC(=O)N1CCN(C(=O)c2ccc(CS(=O)Cc3ccc(C)cc3)o2)CC1 (stereo not drawn) was read as DAGLB inh -1, PLC-beta3 inh -4, PLCg1 inh -3 and HGIII-sPLA2 inh 6.
Screening CCOC(=O)N1CCN(C(=O)CN(c2cccc(C)c2)S(=O)(=O)c2ccc(C)cc2)CC1 returned DAGLB inh -2, PLC-beta3 inh 2, PLCg1 inh 20*, HGIII-sPLA2 inh 2, PLCg1 ctr -15 and PLCb3 confirm -1.
For OC(COc1ccc(OCc2ccccc2)cc1)CN1CCOCC1 (stereo not drawn) the results were DAGLB inh 2, PLC-beta3 inh 9, PLCg1 inh 9.7*, HGIII-sPLA2 inh -11, PLCg1 ctr -3 and PLCb3 confirm 2.
`CN(Cc1nc2ccccc2[nH]1)C(=O)C1CCC(=O)N(C2CCCC2)C1` (stereo not drawn) gave DAGLB inh 1, PLC-beta3 inh -2, PLCg1 inh 9.8*, HGIII-sPLA2 inh 1, PLCg1 ctr -1 and PLCb3 confirm 2.
`Cc1ccc(C2(C)NC(=O)N(CC(=O)Nc3cc(S(=O)(=O)N4CCOCC4)ccc3C)C2=O)cc1` (stereo not drawn) gave DAGLB inh -1, PLC-beta3 inh 9, PLCg1 inh 10*, HGIII-sPLA2 inh -11, PLCg1 ctr -3 and PLCb3 confirm 2.
`N#C[C@H](N)[C@H]1O[C@@H](n2ccc(=O)[nH]c2=O)[C@H](O)[C@@H]1O` gave PLC-beta3 inh -24, PLCg1 inh -21 and HGIII-sPLA2 inh -2.
For CC1(C(=O)NCc2cccc(C(F)(F)F)c2)CCN1Cc1ccc(-c2ccccc2)o1 (stereo not drawn) the results were PLC-beta3 inh -1, PLCg1 inh 9.6*, HGIII-sPLA2 inh -10, PLCg1 ctr -1 and PLCb3 confirm -2.
`COC(=O)C[C@@H]1CC[C@H]2[C@@H](COc3ccc(NC(=O)c4cc(C)on4)cc3C(=O)N2C)O1` gave PLC-beta3 inh 2, PLCg1 inh 1 and HGIII-sPLA2 inh -1.
`CC(C)CN1C(=O)[C@]2(CC(=O)N(C)C2c2ccccc2)c2cc(-n3cc(CN(C)C)nn3)ccc21` (stereo partly drawn) gave PLC-beta3 inh -2, PLCg1 inh 1 and HGIII-sPLA2 inh -3.
For CCOc1ccc(OCCCC(=O)NNC(=O)c2ccncc2)cc1 the results were DAGLB inh 1, PLC-beta3 inh 7, PLCg1 inh 15*, HGIII-sPLA2 inh 12, PLCg1 ctr 8 and PLCb3 confirm 2.
CCn1nnnc1SCC(=O)N1CCc2ccccc21 was read as DAGLB inh 2, PLC-beta3 inh 6, PLCg1 inh 4 and HGIII-sPLA2 inh 4.
`CCOC(=O)N1CCN(C(=O)CN(c2ccc(OC)cc2)S(C)(=O)=O)CC1` gave DAGLB inh 1, PLC-beta3 inh 11*, PLCg1 inh 6, HGIII-sPLA2 inh 2, PLCg1 ctr 0 and PLCb3 confirm 0.
O=C(CSc1nc2ccccc2nc1N1CCCCC1)N1CCN(S(=O)(=O)c2ccccc2)CC1 was read as PLC-beta3 inh -7, PLCg1 inh -6 and HGIII-sPLA2 inh 12.
For CC(=O)Nc1cc2c(ccc3ccccc32)oc1=O the results were PLC-beta3 inh -220, PLCg1 inh -218 and HGIII-sPLA2 inh -2.
`CC(=O)Nc1ccc(N2C(=O)CSC2c2c(F)cccc2Cl)cc1` (stereo not drawn) gave DAGLB inh 5, PLC-beta3 inh 14*, PLCg1 inh 8, HGIII-sPLA2 inh 0, PLCg1 ctr -2 and PLCb3 confirm -2.
COc1ccccc1NC(=O)Cn1nnc2sc3c(c2c1=O)CC(C)(C)OC3 was read as PLC-beta3 inh -4, PLCg1 inh 2 and HGIII-sPLA2 inh 5.
Screening COc1cccc(Oc2ccc(S(=O)(=O)N3CCCC3)cc2[N+](=O)[O-])c1 returned DAGLB inh -10, PLC-beta3 inh -3, PLCg1 inh 9.6*, HGIII-sPLA2 inh 5, PLCg1 ctr 2 and PLCb3 confirm 1.
O=C(COC(=O)C1CCN(S(=O)(=O)c2ccc3c(c2)OCCO3)CC1)NC1CCCCC1 was read as DAGLB inh 1, PLC-beta3 inh 0, PLCg1 inh 0 and HGIII-sPLA2 inh -12.
For Cc1cccc(-c2cccc3c4c([nH]c23)[C@@H]2C[C@H](N(C)C(=O)c3ccco3)[C@H]([C@H](C)O)C(=O)N2CC4)c1 the results were PLC-beta3 inh -56, PLCg1 inh -36 and HGIII-sPLA2 inh -42.
For Cn1c(SCC(=O)NC2CCCCC2)nnc1-c1ccncc1 the results were DAGLB inh 0, PLC-beta3 inh 1, PLCg1 inh 0 and HGIII-sPLA2 inh 3.
Screening COC(=O)C1CCCN(C(=O)C(Cc2ccc3c(c2)OCO3)NC(C)=O)C1 (stereo not drawn) returned PLC-beta3 inh 4, PLCg1 inh 0 and HGIII-sPLA2 inh 3.
Screening COc1ccc(CNCC(O)(c2ccc(Cl)cc2)c2ccc(Cl)cc2)cc1OC returned DAGLB inh -8, PLC-beta3 inh 6, PLCg1 inh 9.8*, HGIII-sPLA2 inh -13, PLCg1 ctr -2 and PLCb3 confirm 3.
For COC(=O)[C@]12C[C@H](CC(=O)N3CCN(C(=O)c4ccco4)CC3)C(=O)N(CCc3ccc(OC)c(OC)c3)C1=C[C@H](COCc1ccccc1)O[C@@H]2C the results were PLC-beta3 inh 6, PLCg1 inh 3 and HGIII-sPLA2 inh -6.
`Cc1ccc(NC(=O)c2cnccn2)cc1C` gave DAGLB inh 1, PLC-beta3 inh -1, PLCg1 inh 11*, HGIII-sPLA2 inh 8, PLCg1 ctr 1 and PLCb3 confirm -7.
`O=C(Cn1c(-c2cncs2)nc2ccccc21)NCc1cccs1` gave PLC-beta3 inh -12, PLCg1 inh -6 and HGIII-sPLA2 inh 6.
